According to PubChem BioAssay (EPA / NIEHS):
Inconclusive results are not listed. The source made the active and inactive calls. Rule for the calls, unless noted: active = hit-call score of the fitted dose curve at least 0.9, where 1 is the maximum; inactive = score below 0.9.

Assays:
[1] = CCTE_Harrill_HTTr_Viability_MCF7: CCTE's 6-hour Cell Viability Assessment for the High-Throughput Transcriptomics (HTTr) Platform, in MCF-7 cells cultured in DMEM + 10% fetal bovine serum, Harrill Lab (AID 2284010)
Summary of the method: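 Read-out is propidium iodide gain of signal by high-content imaging, reflecting membrane integrity loss. Measurements are taken 6 h after dosing, eight concentrations per chemical, with DMSO serving as baseline for bidirectional curve fitting.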

[2] = CCTE_Harrill_HTTr_Apoptosis_MCF7: CCTE's 6-hour Apoptosis Assessment for the High-Throughput Transcriptomics (HTTr) Platform, in MCF-7 cells cultured in DMEM + 10% fetal bovine serum, Harrill Lab (AID 2284011)
Summary of the method: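 Read-out: CellEvent Caspase 3/7 Green signal by high content imaging, gain-of-signal indicating apoptosis. MCF-7 cells, DMEM + 10% FBS, eight-point dilution series, 6 h exposure. Curves fitted bidirectionally relative to DMSO negative control.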

[3] = CCTE_Harrill_HTTr_CellCount_MCF7: CCTE's Cell Proliferation Assessment for the High-Throughput Transcriptomics (HTTr) Platform, Harrill Lab (AID 2284012; active = hit-call score of the fitted dose curve at least 0.9, where 1 is the maximum;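 note: cells exposed to compound for six hours; intended direction is loss of nuclei count meaning fewer cells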)
Summary of the method: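 Cell count served as viability reporter: loss of Hoechst-stained nuclei, counted by high content imaging, marks decreased growth or survival. Exposure was 6 h in MCF-7 cells across eight concentrations, with DMSO as baseline.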

[4] = CCTE_Shafer_MEA_acute_burst_number: CCTE's Neural Acute Assay for Single-Electrode Bursts, Shafer Lab (AID 2284013)
Summary of the method: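 Primary rat cortical neurons on 16-electrode MEA wells, DIV 13 or 15, exposed to compound (0.03-40 uM; ≥3 wells); 40-min recordings at 37 C before and after treatment. Burst count expressed as percent change from baseline, DMSO as negative control.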

[5] = CCTE_Shafer_MEA_acute_burst_duration_mean: CCTE's Neural Acute Assay for Mean Burst Duration, Shafer Lab (AID 2284014);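 note: hits are decreases in mean burst duration relative to DMSO controls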
Summary of the method: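 Mean burst duration was compared between a 40 min baseline and a 40 min recording in the presence of compound (0.03-40 uM, 37 C), giving percent change per well. Cultures were rat cortical neurons at DIV 13 or 15; wells needed ≥10 active electrodes.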

[6] = CCTE_Shafer_MEA_acute_per_burst_spike_number_mean: CCTE's Neural Acute Assay for Average Number of Spikes Per Burst, Shafer Lab (AID 2284015);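 note: hits are decreases in mean spikes per burst versus baseline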
Summary of the method: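 We recorded spontaneous network firing of rat cortical neurons for 40 min before and 40 min during exposure to compound at 0.03-40 uM, at 37 C. Spikes were detected adaptively at 8x rms noise, and the change in average spikes per burst was fitted against DMSO.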

[7] = CCTE_Shafer_MEA_acute_interburst_interval_mean: CCTE's Neural Acute Assay for Mean Interburst Interval, Shafer Lab (AID 2284016);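 note: percent change of mean interburst interval versus each well's own pre-dose baseline; curves fitted for decrease in interburst interval relative to DMSO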
Summary of the method: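 MEA recording of spontaneous network bursting in primary rat cortical cultures; mean interburst interval was compared before and after a 40-min compound exposure (0.03-40 uM) and expressed as percent change, relative to DMSO.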

[8] = CCTE_Shafer_MEA_acute_burst_percentage_mean: CCTE's Neural Acute Assay for Percentage of Spikes in a Burst, Shafer Lab (AID 2284017)
Summary of the method: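 Compounds were tested at 0.03-40 uM on primary rat cortical neuron networks grown over microelectrodes, with at least three wells per compound. Spontaneous firing was recorded for 40 min before and 40 min after dosing, and the change in burst percentage was computed per well.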

[9] = CCTE_Shafer_MEA_acute_burst_percentage_std: CCTE's Neural Acute Assay for Standard Deviation of Burst Percentage, Shafer Lab (AID 2284018);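 note: fitted in the negative direction so actives lower burst percentage SD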
Summary of the method: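 Value is percent change from baseline in the across-electrode SD of spikes-in-bursts percentage, wells with >/= 10 active electrodes. Acute 40-min exposure to 0.03-40 uM on DIV 13 or 15 rat cortical cultures, recorded at 37 C after 40-min baseline.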

[10] = CCTE_Shafer_MEA_acute_per_network_burst_spike_number_std: CCTE's Neural Acute Assay for Standard Deviation of Number of Spikes in a Network Burst, Shafer Lab (AID 2284020);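 note: fitted for decrease in spike-number SD versus DMSO so actives lower it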
Summary of the method: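 Endpoint: percent change from 40 min baseline in standard deviation of spikes per network burst, after 40 min compound exposure (0.03-40 uM, 37 C). Cortical rat neurons on MEA at DIV 13 or 15; spikes detected at 8x rms noise, 300-5000 Hz band-pass.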

[11] = CCTE_Shafer_MEA_acute_per_network_burst_electrodes_number_mean: CCTE's Neural Acute Assay for Mean Number of Electrodes in a Network Burst, Shafer Lab (AID 2284021);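 note: curves fitted for decreases only so hits reduce electrodes per burst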
Summary of the method: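 Readout: % change in mean electrodes active per network burst, post- vs pre-treatment, each well. Spikes detected at 8x rms noise after 300-5000 Hz band-pass; rat cortical cultures, DIV 13/15, compounds 0.03-40 uM, DMSO baseline.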

[12] = CCTE_Shafer_MEA_acute_network_burst_percentage: CCTE's Neural Acute Assay for Percentage of Network Bursts, Shafer Lab (AID 2284022);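 note: curves fitted for loss so actives lower network burst percentage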
Summary of the method: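 Rat cortical cultures, DIV 13/15; 20 min equilibration, 40 min baseline, compound 0.03-40 uM, 40 min recording, 37 C. Spikes: 300-5000 Hz band-pass, threshold 8x rms noise. Readout: % change in network-burst spike fraction; loss direction vs DMSO.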

[13] = CCTE_Shafer_MEA_acute_cross_correlation_area: CCTE's Neural Acute Assay for Area of Cross Correlation, Shafer Lab (AID 2284024);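 note: rat primary cortical neuron networks on 48-well MEA at DIV 13 or 15 with 40 min exposure; area under pooled inter-electrode spike cross-correlation near zero lag as percent change from own baseline; curves fitted for loss of cross-correlation area so actives lower synchrony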
Summary of the method: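 Rat cortical cultures, DIV 13/15, MEA; spikes detected at 8x rms noise (300-5000 Hz band-pass). Compound 0.03-40 uM, ≥3 wells each. Readout: % change in pooled inter-electrode cross-correlation area vs own baseline; DMSO negative control.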

Measured: AC50

O=C(Nc1cccc(C(F)(F)F)c1)c1cc(Br)cc(Br)c1O
inactive: [1] | [2] | [3]

CC(=O)NS(=O)(=O)c1ccc(N)cc1
inactive: [1] | [2] | [3]

CCOC(=O)N1CCC(=C2c3ccc(Cl)cc3CCc3cccnc32)CC1
inactive: [1] | [2] | [3]

CCCCCC/C=C\CCCCCCCC(=O)O
inactive: [1] | [2] | [3]

CCCCCCCCCCCCCCCC(=O)OCC
inactive: [1] | [2] | [3]

c1c[nH]cn1
inactive: [1] | [2] | [3]

CCCOC(=O)CCCCC(=O)OCCC
inactive: [1] | [2] | [3]

C=C(C)[C@H]1CC=C(C)CC1
inactive: [1] | [2] | [3]

C#CC1(O)CC[C@H]2[C@@H]3CCC4=CCCC[C@@H]4[C@H]3CC[C@@]21C (some centres undefined)
inactive: [1] | [2]

CCC(=O)Oc1ccc(/C(CC)=C(\CC)c2ccc(OC(=O)CC)cc2)cc1
inactive: [1] | [2] | [3]

Cc1cnc(NC(=O)C2=C(O)c3ccccc3S(=O)(=O)N2C)s1
inactive: [1] | [2]

Cc1cc(C)c(C)cc1C
inactive: [1] | [2] | [3]

C1CN(SSN2CCOCC2)CCO1
inactive: [1] | [2] | [3]

C=CC(=O)NC(C)(C)CS(=O)(=O)O
inactive: [1] | [2]

C=C1C2CCC(C2)C1(C)C (centres undefined)
inactive: [1] | [2] | [3]

CCCCOCCOC(=O)COc1nc(Cl)c(Cl)cc1Cl
inactive: [1] | [2] | [3]

C[C@]12C=CC(=O)C=C1CC[C@@H]1[C@@H]2[C@@H](O)C[C@@]2(C)[C@H]1CC[C@]2(O)C(=O)CO
inactive: [1] | [3]

Cc1ccccc1C
inactive: [1] | [2]

Cc1c(C)c([N+](=O)[O-])c(C(C)(C)C)c([N+](=O)[O-])c1C
inactive: [1] | [2]

OC1CCCCCCCCCCC1
inactive: [1] | [2] | [3]

O=C(O)CCCC[C@@H]1SC[C@@H]2NC(=O)N[C@@H]21
inactive: [1] | [3]

Nc1ccc(N=Nc2ccccc2)c(N)n1
inactive: [1] | [3]

C1=Cc2ccccc2C1
inactive: [1] | [3]

O=C1c2cccc(O)c2C(=O)c2c(O)cc(CO)cc21
inactive: [1] | [3]

O=c1c2ccccc2oc2ccccc12
inactive: [1] | [3]

CCOC(=O)c1ccccc1C(=C1C=C(Br)C(=O)C(Br)=C1)c1cc(Br)c(O)c(Br)c1
not listed: [2] | [3]
inactive: all other assays above

CO[Si](OC)(OC)c1ccccc1
not listed: [1] | [2] | [3]
inactive: all other assays above

CCCCC(CC)COC(=O)c1ccccc1O (centres undefined)
active: [7] 7.5 µM
not listed: [2]
inactive: all other assays above

C=C[Si](OC(C)=O)(OC(C)=O)OC(C)=O
not listed: [1] | [2] | [3]
inactive: all other assays above

CC(=O)Nc1nnc(S(N)(=O)=O)s1
inactive: [1] | [3]

NC(=O)c1ccccc1O
inactive: [1] | [3]

NC(=O)N=NC(N)=O
inactive: [1] | [3]

CCCCCCC(O)CO (centres undefined)
inactive: [1] | [3]

CN(C)c1ccc(N=Nc2ccccc2C(=O)O)cc1
inactive: [1] | [3]

CN(C)c1ccc(C(=N)c2ccc(N(C)C)cc2)cc1
inactive: [1] | [3]

CC(=O)[C@@]1(O)CC[C@H]2[C@@H]3C[C@H](C)C4=CC(=O)C=C[C@]4(C)[C@@]3(F)[C@@H](O)C[C@@]21C
inactive: [1] | [3]

COC(=O)C1=C(C)NC(C)=C(C(=O)OCC(C)C)C1c1ccccc1[N+](=O)[O-] (centres undefined)
inactive: [1] | [3]

O=c1[nH]c(=O)c2[nH]c(=O)[nH]c2[nH]1
inactive: [1] | [3]

Nc1ccc(N)c(Cl)c1
not listed: [1] | [2] | [3] | [9]
inactive: all other assays above

CN1C(=O)N(C)C(O)C1O (centres undefined)
not listed: [1] | [2] | [3]
inactive: all other assays above

O=C1CCCN1CCO
not listed: [1] | [2] | [3]
inactive: all other assays above
